Compound activity as filed in PubChem.
NPSR antag: blocks cAMP signaling of the human neuropeptide S receptor | Q6W5P4 | CHO-NPSR cells, cAMP TR-FRET, antagonist mode | Potency, µM (titrated, usually from 38.3 µM), inactives show top-dose activity change, negative = inhibition, usual class: inhibitors | 220,000 compounds, 1% hits; also: nearly all actives have a fitted effect of over 50% in size
Target sequence (Q6W5P4 whole entry, looked up): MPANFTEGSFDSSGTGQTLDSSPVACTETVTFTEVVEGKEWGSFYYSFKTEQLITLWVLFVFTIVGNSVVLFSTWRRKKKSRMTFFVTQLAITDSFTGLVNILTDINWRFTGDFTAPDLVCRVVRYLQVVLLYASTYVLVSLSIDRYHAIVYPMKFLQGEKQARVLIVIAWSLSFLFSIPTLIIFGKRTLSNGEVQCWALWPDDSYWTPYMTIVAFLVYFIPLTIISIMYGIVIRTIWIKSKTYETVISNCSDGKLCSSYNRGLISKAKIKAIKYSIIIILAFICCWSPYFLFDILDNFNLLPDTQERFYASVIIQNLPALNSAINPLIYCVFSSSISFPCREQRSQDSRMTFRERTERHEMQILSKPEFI
Tau fluor cs: counter-screen for tau fibril formation inhibitors; AID 1463; 280,000 compounds, 0.93% hits; Potency, µM (doses to about 57.7 µM), inactives show top-dose activity change, negative = decrease; tau K18 P301L Alexa594 fluorescence, heparin fibrillization; also: nearly all actives have a fitted effect of over 55% in size
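Human K18 P301L tau (15 uM unlabeled plus 0.24 uM Alexa 594-labeled, final) in 100 mM sodium acetate pH 7 was mixed with compound and 20 uM heparin and incubated 6 hr at 37 C.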
HPGD block: inhibitors of human 15-hydroxyprostaglandin dehydrogenase (HPGD). 150,000 compounds, 4.3% hits. purified HPGD, NADH fluorescence kinetic, PGE2 substrate. Potency, µM, for the others: at the top dose activity change, negative = inhibition, hits mostly inhibitors. P15428; active = well fitted inhibition curve with a large enough effect, not every such curve was filed as active; inconclusive = small, poorly fitted or top-dose-only effect, or another doubt; inactive = no such curve, though single readings can be large or run the other way
Target sequence (P15428 whole entry, looked up): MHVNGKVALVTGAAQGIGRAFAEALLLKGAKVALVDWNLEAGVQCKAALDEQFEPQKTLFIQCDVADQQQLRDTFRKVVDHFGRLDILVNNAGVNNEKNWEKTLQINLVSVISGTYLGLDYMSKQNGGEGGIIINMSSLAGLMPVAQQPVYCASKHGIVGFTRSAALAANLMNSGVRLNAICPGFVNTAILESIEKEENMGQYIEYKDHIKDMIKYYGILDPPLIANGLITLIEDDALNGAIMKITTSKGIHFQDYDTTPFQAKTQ
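NADH formation kinetics: reaction with 30 uM PGE2 and 1 mM NAD+ (final), 20 nM enzyme, Tris-HCl pH 8 with Tween 20, after 15 min compound preincubation at room temperature. Fluorescence change, last versus first of five reads.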
Tau ThT inhib: tau fibrillization inhibition (ThT binding); P10636; recombinant tau K18 P301L (four-repeat tau fragment), heparin-induced fibrillization, ThT fluorescence; Potency, µM (top dose mostly 57.4 µM), inactives show at the top dose activity, negative = inhibition, actives largely listed as inhibitors; 270,000 compounds, 2.1% hits; AID 1460; also: nearly all actives have a fitted effect of over 55% in size
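Heparin-induced (20 uM) aggregation of recombinant human K18 P301L tau, 15 uM unlabeled with 0.24 uM labeled, pH 7 acetate buffer, 6 hr at 37 C with compound. Fibrils quantified by 30 uM ThT fluorescence after 1 hr ambient incubation.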
ALDH1A1 block: blocks purified human ALDH1A1 activity | P00352 | Purified ALDH1A1, NADH fluorescence, propionaldehyde substrate | Potency, µM (top dose mostly 75.3 µM), without a hit: at the highest dose activity, negative = inhibition, actives largely listed as inhibitors | 220,000 compounds, 7.3% hits; active = well fitted inhibition curve with a large enough effect, not every such curve was filed as active; inconclusive = small, poorly fitted or top-dose-only effect, or another doubt; inactive = no such curve, though single readings can be large or run the other way;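 also: plate controls were no enzyme wells and a reference inhibitor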
Tau FP inhib: blocks human tau fibril formation measured by polarization. K18 P301L tau heparin fibrillization, Alexa594 FP, 6 h. Potency, µM (doses to about 57.7 µM), for the others: top-dose activity, negative = inhibition, actives largely listed as inhibitors. 280,000 compounds, 0.39% hits; also: nearly all actives have a fitted effect of over 55% in size
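Steps: dispense K18 P301L tau (15 uM plus 0.24 uM Alexa 594 tracer, final) in pH 7 sodium acetate; add compound; add heparin (20 uM final); incubate 6 hr, 37 C; add ThT (30 uM final); after 1 hr ambient, read FP.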
The depositor's hits bear a star; ? = inconclusive; . = no result shown; [ ] = dose if it differs, or a comment. A selection: hits, their analogues and other compounds. The true share with any hit is near 9.5%. Unless noted, calls follow the shape of the dose curve; as a rule, active = well fitted curve in the direction sought with a large enough effect; inconclusive = small, poorly fitted or top-dose-only effect, or another doubt; inactive = no such curve, though single readings can be large; an effect the other way counts as inactive or inconclusive. Unless noted, % is scaled to controls: 0 for no effect and ±100 for the full control effect; potency is read from the fitted curve at half-maximal effect.

SMILES | NPSR antag | Tau fluor cs | HPGD block | Tau ThT inhib | ALDH1A1 block | Tau FP inhib
CCc1cc2c(nc1CC)CCN(CC/C(C)=N/OC[C@@H](C)[C@H](OCc1ccccc1)C(C)C)C2 | . | -6%[11.6 µM] | . | -8%[11.5 µM] | 12%[13.5 µM] | 0%[11.6 µM]
COC(=O)C1=C(C)N(Cc2ccccc2)[C@]23O[C@](C(=O)OC)(C(=O)N2C1c1ccccc1)C1C(=O)N(C)C(=O)C13 (stereo partly specified) | . | -9%[11.6 µM] | . | -8%[11.5 µM] | 0%[13.5 µM] | -4%[11.6 µM]
Cc1c(C(=O)N(C)C)sc2c1c(=O)n(-c1ccc(Cl)cc1)c(=O)n2CC(=O)C(C)(C)C | . | -2% | . | 7% | . | 2%
COc1ccc(-n2c(=O)cc(N3CCN(c4ccccc4F)CC3)[nH]c2=O)cc1 | -7%[46.1 µM] | 2% | 2% | -6% | 4µM* | 4%
Cc1ccc(/C=C2\SC(=S)N(C3CCS(=O)(=O)C3)C2=O)o1 (stereo unspecified) | -7% | -8% | . | ? | ? | 2%
O=c1c(-c2ccc(F)cc2)nc2cnc(N3CCOCC3)nc2n1C[C@H]1CCCO1 | . | . | -24% | . | ? | .
O=C(NCCCc1ccccc1)c1ccc(Br)o1 | -5%[46.1 µM] | -1% | 25µM* | -4% | ? | -1%
Cc1ccc2c(c1)-c1c(ssc1=S)C(C)(C)N2C(=O)c1ccco1 | ? | -23% | 8.9µM* | ? | 10µM* | -1%
O=C(COC(=O)c1ccc(N2CCOCC2)c([N+](=O)[O-])c1)Nc1ccc2c(c1)OCO2 | 15% | -21% | -13% | ? | ? | 2%
CC(=O)Nc1sc(N/N=C\c2ccccc2Cl)nc1-c1cccs1 | 9% | 4% | ? | 10% | ? | 1%
COc1ccc(-c2nnn(CC(=O)N(CCCN3CCOCC3)C(C(=O)NC3CCCC3)c3ccc(C)o3)n2)cc1 (stereo unspecified) | 10µM* | 7% | . | 16% | 5% | -2%
CCOC(=O)N1CCC(N2CCCC(CO)(Cc3ccccc3C)C2)CC1 (stereo unspecified) | 3% | 7% | . | -1% | -3% | 1%
CC(C)Cc1nnc(NS(=O)(=O)c2ccc(Cl)cc2)s1 | -5% | -6% | -6% | -7% | ? | 5%
COc1ccc(C(=O)Nc2cccc(-c3nc4cccnc4s3)c2C)c(OC)c1 | . | -6% | . | ? | . | -3%
CC1Cc2ccccc2N1C(=O)CSc1nnc2sc3ccccc3n12 (stereo unspecified) | -21%[46.1 µM] | -16% | -4% | -9% | 14µM* | -5%
COc1ccc(N=CC2=C(O)CC(c3ccccc3)CC2=O)c(OC)c1 (stereo unspecified) | -40% | -15% | -11% | ? | 14µM* | 8%
CO/N=C/c1ccc(N2CCOCC2)c([N+](=O)[O-])c1 | 7% | 7% | . | ? | ? | 3%
CCCCCC(=O)N/N=C/c1ccc([N+](=O)[O-])o1 | -14% | -16% | . | ? | . | -6%
CC1CCN(c2nc(Cl)nc(Nc3ccc([N+](=O)[O-])cc3)n2)CC1 | -58% | 8.9µM*[quencher] | -20% | ? | 16µM* | ?
NC(=O)CSc1cn(Cc2ccccc2)c2ccccc12 | -2% | -18% | . | -2% | 7.9µM* | -6%
NC(=O)c1cc(-c2ccccc2)sc1NC(=O)CN1CCCCC1 | ? | 18µM*[quencher] | ? | -13% | 7% | ?
COCCNC(=O)C(C)OC(=O)c1cc2occc2n1C (stereo unspecified) | 2%[46.1 µM] | 2% | 14µM* | -6% | 32µM* | 6%
O=C(Cc1cnn(-c2ccccc2)c1)c1ccc(O)c(O)c1O | -10%[46.1 µM] | ? | 28µM* | 14µM* | 3.2µM* | ?
CCN(CC)c1ccc(NC(=S)NC(=O)c2cccs2)cc1 | ? | 13µM*[quencher] | . | 6.3µM* | 8.9µM* | 19%
COc1ccc([N+](=O)[O-])cc1NC(=O)c1ccc(C)o1 | 2% | 1% | -2% | -4% | 6% | 0%
SMILES | NPSR antag | Tau fluor cs | HPGD block | Tau ThT inhib | ALDH1A1 block | Tau FP inhib
Cc1nc2cncnc2n(Cc2ccccc2)c1=O | . | . | . | . | 14% | .
Cc1ccnc(NC(=O)CCC(=O)N(CC(=O)NCc2ccccc2)Cc2cccs2)c1 | -16% | -4% | . | 3% | 16µM* | 6%
COCCN1C(=O)CC(NNC(=O)c2ccc(S(=O)(=O)N3CCCC3)cc2)C1=O (stereo unspecified) | 12% | -6% | . | -5% | -12% | 0%
Cc1ccc(-c2cc(NC(=O)C(C)Oc3ccc(C)c(C)c3)on2)cc1 (stereo unspecified) | . | ? | . | ? | . | -7%
CCC(C)NCCOc1cc(C)cc(C)c1C (stereo unspecified) | 3% | 3% | . | -7% | ? | 4%
Cc1ccc([N+](=O)[O-])c(C(=O)N/N=C/c2cccs2)c1 | 7% | . | . | . | . | .
CC1CCCC(NCC(=O)Nc2ccc(C(N)=O)cc2)C1C (stereo unspecified) | 7% | -4% | . | -4% | ? | 14%
CC(C)(C)c1ccc(S(=O)(=O)N2CC(=O)Nc3ccccc32)cc1 | -13%[46.1 µM] | -14% | -14% | -7% | ? | 5%
O=C(NNC(=S)Nc1ccc(Cl)cc1Cl)C1CC1 | 13% | 8% | -7% | 1% | ? | 5%
OCl | . | . | -14% | . | 4% | .
Cc1ccc(CNC(=O)CCNS(=O)(=O)c2ccc(C)cc2)cc1 | -17%[46.1 µM] | -17% | -7% | -8% | 14µM* | -2%
CCCS(=O)(=O)N1CCN(Cc2ccccc2[N+](=O)[O-])CC1 | 3% | -3% | . | -6% | 8.9µM* | -6%
COCCNC(=O)c1ccc(C(=O)NCCOC)s1 | 0%[46.1 µM] | -1% | -29% | 3% | 14% | -1%
COc1ccccc1NS(=O)(=O)c1cc(N)ccc1N1CCCCC1 | -9% | ? | . | ? | 3.2µM* | 4%
NC(=O)c1cc(Cc2ccccc2)sc1NC(=O)c1ccco1 | ? | ? | 28µM* | 1% | 18µM* | ?
CN(C(=S)NC(=O)CCCOc1ccc(Cl)cc1Cl)c1ccccc1 | -8%[46.1 µM] | 3% | 11µM* | 11% | 18µM* | -1%
CCc1ccc(C(=O)CC2(O)C(=O)N(Cc3ccc(C)cc3)c3ccccc32)cc1 (stereo unspecified) | . | -23% | . | ? | . | -12%
O=C(C1=C(O)C(=O)N(c2nccs2)C1c1ccccc1)c1cc2ccccc2o1 (stereo unspecified) | ? | -2% | . | ? | 22µM* | -17%
CCOc1cccc(C=Nc2cc(C)cc(C)c2O)c1O | -32%[46.1 µM] | ? | 11µM* | 25µM* | 22µM* | ?
